Consider eleven sequences from paper PMC8384837, “Expanding the binding specificity for RNA recognition by a PUF domain”.

Substitutions are numbered along the chain they refer to.

Holding throughout (assay): yeast three-hybrid, YBZ-1, SC-Leu-His + 0.5 mM 3-AT, 4 days
Holding throughout (conditions): tags: N-Gal4 AD-HA kept; label: inside an RPR1-promoter hybrid RNA with tandem MS2 sites; ssRNA

One assay has as its target PUM1 PUF domain R5-KAS (Homo sapiens, UniProt Q14671 828-1176, C1007K;R1008A;Q1011S). An outline of the steps:
(§1)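 The interaction score is the logarithmic change in variant frequency from input to selection. It uses log2, with a pseudocount of 1 for absent variants, and frequencies came from PCR-amplified, Illumina-sequenced repeat regions. The libraries were Pumilio-1 PUF domains randomized at the three base-contacting residues per repeat, co-expressed with matching RNA elements in strain YBZ-1 (LexA–MS2 coat fusion, HIS3 reporter). Plating lasted four days on SC-Leu (input) or SC-Leu-His + 0.5 mM 3-AT (selection).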

For the next assay, the target named is PUM1 PUF domain R1-QVK (Homo sapiens, UniProt Q14671 828-1176, S863Q;R864V;Q867K). Put shortly: as §1
A further assay deals with T1, PUM1 PUF domain R6-CYV (Homo sapiens, UniProt Q14671 828-1176, N1043C;Q1047V).
T1 sequence: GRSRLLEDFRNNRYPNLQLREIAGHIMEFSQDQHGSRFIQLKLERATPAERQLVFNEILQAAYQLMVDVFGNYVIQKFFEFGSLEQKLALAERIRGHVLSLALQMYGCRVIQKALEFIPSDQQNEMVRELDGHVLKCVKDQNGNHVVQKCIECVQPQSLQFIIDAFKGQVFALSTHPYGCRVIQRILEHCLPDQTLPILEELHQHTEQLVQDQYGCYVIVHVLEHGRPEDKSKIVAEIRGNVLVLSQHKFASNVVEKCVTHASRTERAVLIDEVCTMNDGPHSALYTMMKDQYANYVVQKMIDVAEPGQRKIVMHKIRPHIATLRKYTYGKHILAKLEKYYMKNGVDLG
An outline of the steps:
as §1

The target of another assay is PUM1 PUF domain R4-SNL (Homo sapiens, UniProt Q14671 828-1176, N971S;H972N;Q975L). An outline of the steps: as §1
The target of another assay is PUM1 PUF domain R3-VYF (Homo sapiens, UniProt Q14671 828-1176, C935V;R936Y;Q939F). Put shortly:
as §1

Another assay has as its target T2, PUM1 PUF domain R6-GHS (Homo sapiens, UniProt Q14671 828-1176, N1043G;Y1044H;Q1047S).
T2 sequence: T1 sequence with C216G, Y217H, V220S
Put shortly: as §1

The next assay has as its target PUM1 PUF domain R3-ARA (Homo sapiens, UniProt Q14671 828-1176, C935A;Q939A). An outline of the steps:
as §1

A further assay concerns the target PUM1 PUF domain R1-NWS (Homo sapiens, UniProt Q14671 828-1176, S863N;R864W;Q867S). An outline of the steps:
as §1

Another assay concerns the target PUM1 PUF domain R4-EYM (Homo sapiens, UniProt Q14671 828-1176, N971E;H972Y;Q975M). An outline of the steps: as §1
A further assay deals with PUM1 PUF domain R8-VYK (Homo sapiens, UniProt Q14671 828-1176, N1122V;Q1126K). An outline of the steps:
as §1

For the sequence “GGCUAGAACUAGUGGAUCCCCCGGCGCCCGGCGGCUCGAGCCCGGGUAAGUGUCAAUAGUCUGCAUGCCGCCGGGCGCCAUGCCUGCAGGUCGACUCUAGAAAACAUG”, in the assay with PUM1 PUF domain R5-KAS, the binding signal is 3.47 log2 enrichment (interaction score).
“GGCUAGAACUAGUGGAUCCCCCGGCGCCCGGCGGCUCGAGCCCGGGUAAGUGUAAAUCGUCUGCAUGCCGCCGGGCGCCAUGCCUGCAGGUCGACUCUAGAAAACAUG”: in the assay with PUM1 PUF domain R1-QVK, the binding signal is 2.91 log2 enrichment (interaction score).
For the sequence “GGCUAGAACUAGUGGAUCCCCCGGCGCCCGGCGGCUCGAGCCCGGGUAAGUGUAAAUAGUCUGCAUGCCGCCGGGCGCCAUGCCUGCAGGUCGACUCUAGAAAACAUG”, the binding signal with PUM1 PUF domain R6-CYV was 0.52 log2 enrichment (interaction score); with PUM1 PUF domain R4-SNL, 2.52 log2 enrichment (interaction score); with PUM1 PUF domain R3-VYF it was 5.15 log2 enrichment (interaction score); in the assay with PUM1 PUF domain R6-GHS, 0.45 log2 enrichment (interaction score); in the assay with PUM1 PUF domain R3-ARA, 3.97 log2 enrichment (interaction score).
Consider “GGCUAGAACUAGUGGAUCCCCCGGCGCCCGGCGGCUCGAGCCCGGGUAAGUGUAAAUUGUCUGCAUGCCGCCGGGCGCCAUGCCUGCAGGUCGACUCUAGAAAACAUG”, for which the binding signal with PUM1 PUF domain R1-NWS is 5.3 log2 enrichment (interaction score); with PUM1 PUF domain R1-QVK it was 0.46 log2 enrichment (interaction score).
“GGCUAGAACUAGUGGAUCCCCCGGCGCCCGGCGGCUCGAGCCCGGGUAAGUGUAAGUAGUCUGCAUGCCGCCGGGCGCCAUGCCUGCAGGUCGACUCUAGAAAACAUG”: in the assay with PUM1 PUF domain R3-ARA, the binding signal is 1.03 log2 enrichment (interaction score).
Turning to “GGCUAGAACUAGUGGAUCCCCCGGCGCCCGGCGGCUCGAGCCCGGGUAAGUGUAUAUAGUCUGCAUGCCGCCGGGCGCCAUGCCUGCAGGUCGACUCUAGAAAACAUG”, the binding signal with PUM1 PUF domain R4-SNL was 4.22 log2 enrichment (interaction score).
For “GGCUAGAACUAGUGGAUCCCCCGGCGCCCGGCGGCUCGAGCCCGGGUAAGUGUAAUUAGUCUGCAUGCCGCCGGGCGCCAUGCCUGCAGGUCGACUCUAGAAAACAUG”, the binding signal with PUM1 PUF domain R3-ARA was 0.92 log2 enrichment (interaction score).
Regarding “GGCUAGAACUAGUGGAUCCCCCGGCGCCCGGCGGCUCGAGCCCGGGUAAGUGUACAUAGUCUGCAUGCCGCCGGGCGCCAUGCCUGCAGGUCGACUCUAGAAAACAUG”, the binding signal with PUM1 PUF domain R4-SNL is 1.34 log2 enrichment (interaction score); with PUM1 PUF domain R4-EYM, 2.59 log2 enrichment (interaction score).
Take “GGCUAGAACUAGUGGAUCCCCCGGCGCCCGGCGGCUCGAGCCCGGGUAAGCGUAAAUAGUCUGCAUGCCGCCGGGCGCCAUGCCUGCAGGUCGACUCUAGAAAACAUG”: in the assay with PUM1 PUF domain R8-VYK, the binding signal was 4.78 log2 enrichment (interaction score).
With “GGCUAGAACUAGUGGAUCCCCCGGCGCCCGGCGGCUCGAGCCCGGGUAAGUGUUAAUAGUCUGCAUGCCGCCGGGCGCCAUGCCUGCAGGUCGACUCUAGAAAACAUG”, in the assay with PUM1 PUF domain R5-KAS, the binding signal was 5.33 log2 enrichment (interaction score).
As to “GGCUAGAACUAGUGGAUCCCCCGGCGCCCGGCGGCUCGAGCCCGGGUAAGUGAAAAUAGUCUGCAUGCCGCCGGGCGCCAUGCCUGCAGGUCGACUCUAGAAAACAUG”, the binding signal with PUM1 PUF domain R6-CYV was 3.61 log2 enrichment (interaction score); with PUM1 PUF domain R6-GHS, 2.5 log2 enrichment (interaction score).
